“And” between values parts separate entries of the source, which are not always exact repeats. Identical values can stand only once. Results filed as inconclusive are left out. The source made the active and inactive calls. Calls come from the whole dose curve; as a rule, active = well fitted curve in the direction sought with a large enough effect; inconclusive = small, poorly fitted or top-dose-only effect, or another doubt; inactive = no such curve, though single readings can be large; an effect the other way counts as inactive or inconclusive.
Experiment: qHTS of pediatric cancer cell lines to identify multiple opportunities for drug repurposing: Confirmatory screen for SJ-GBM2 cells (AID 1347116); note: nearly all actives have a fitted effect of over 60% in size;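 for activity change, negative = cytotoxic: plate controls were DMSO for no effect and bortezomib for full effect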
Settings: SJ-GBM2 glioblastoma cells, viability; series mostly up to 45.9 µM; activity change, negative = cytotoxic: at the top concentration
Summary of the method: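 Viability measured as metabolically active cells via CellTiter-Glo luminescence following 48 hours of compound exposure, 11-point dilutions in confirmatory testing. 500-1,000 cells/well plated 5 hours before dosing; controls were DMSO and 2.3 µM bortezomib.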
Potency is the fitted concentration of half-maximal effect.

Compound	Potency	activity change, negative = cytotoxic	outcome
N[C@@H](Cc1ccc(N(CCCl)CCCl)cc1)C(=O)O	20800 nM (active)		
C[C@H]1O[C@@H](O[C@H]2[C@@H](O)C[C@H](O[C@H]3[C@@H](O)C[C@H](O[C@H]4CC[C@@]5(C)[C@H](CC[C@@H]6[C@@H]5CC[C@]5(C)[C@@H](C7=CC(=O)OC7)CC[C@]65O)C4)O[C@@H]3C)O[C@@H]2C)C[C@H](O)[C@@H]1O	233 nM (active)		
O=P1(NCCCl)OCCCN1CCCl (centres undefined)		2.29% (inactive)	
C[C@@H]1O[C@@H](O[C@H]2C[C@@H](O)[C@]3(CO)[C@H]4[C@H](O)C[C@]5(C)[C@@H](C6=CC(=O)OC6)CC[C@]5(O)[C@@H]4CC[C@]3(O)C2)[C@H](O)[C@H](O)[C@H]1O	261 nM (active)		
Cn1c(CCCC(=O)O)nc2cc(N(CCCl)CCCl)ccc21			inactive
O=c1[nH]c2ccccc2n1CCCN1CCC(n2c(=O)[nH]c3cc(Cl)ccc32)CC1	13100 nM (active)		
C[C@@H]1[C@@H](CC(C[C@H]2O[C@@H]3O[C@]4(C)CC[C@@H]5[C@H](C)CC[C@@H]([C@H]2C)[C@@]35OO4)C[S+](=O)([O-])c2ccc(COC(=O)N(C)C)cc2)O[C@@H]2O[C@]3(C)CC[C@H]4[C@H](C)CC[C@@H]1[C@@]24OO3 (some centres undefined)	1650 nM (active)		
Cc1sc2c(c1C)C(c1ccc(Cl)cc1)=N[C@@H](CC(=O)OC(C)(C)C)c1nnc(C)n1-2		2.67% (inactive)	

Experiment: qHTS of pediatric cancer cell lines to identify multiple opportunities for drug repurposing: Confirmatory screen for BT-37 cells (AID 1347117); note: nearly all actives have a fitted effect of over 55% in size;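 for activity change, negative = cytotoxic: plate controls were DMSO for no effect and bortezomib for full effect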
Settings: BT-37 pediatric cancer cells, viability; series mostly up to 45.9 µM; activity change, negative = cytotoxic: at the top concentration
Summary of the method: (§1)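 Cells (500-1,000/well) rested 5 h, then received compounds for 48 h; metabolically active cells were measured by CellTiter-Glo luminescence. Final concentrations spanned up to 46 µM (MIPE, 11-point) or 0.59 nM-46 µM (NPC, 8-point) in primary screens, 11-point in follow-ups.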

Compound	Potency	activity change, negative = cytotoxic
C[C@H]1O[C@@H](O[C@H]2[C@@H](O)C[C@H](O[C@H]3[C@@H](O)C[C@H](O[C@H]4CC[C@@]5(C)[C@H](CC[C@@H]6[C@@H]5CC[C@]5(C)[C@@H](C7=CC(=O)OC7)CC[C@]65O)C4)O[C@@H]3C)O[C@@H]2C)C[C@H](O)[C@@H]1O	0.0585 µM (active)	
COC[C@@H](NC(C)=O)C(=O)NCc1ccccc1		2.35% (inactive)
C=C(C)[C@H]1Cc2c(ccc3c2O[C@@H]2COc4cc(OC)c(OC)cc4[C@@H]2C3=O)O1	2.61 µM (active)	
O=P1(NCCCl)OCCCN1CCCl (centres undefined)		2.92% (inactive)
C[C@@H]1O[C@@H](O[C@H]2C[C@@H](O)[C@]3(CO)[C@H]4[C@H](O)C[C@]5(C)[C@@H](C6=CC(=O)OC6)CC[C@]5(O)[C@@H]4CC[C@]3(O)C2)[C@H](O)[C@H](O)[C@H]1O	65.7 nM (active) and 92.8 nM (active)	
C[C@@H]1[C@@H](C(=O)C[C@H]2O[C@@H]3O[C@]4(C)CC[C@@H]5[C@H](C)CC[C@@H]([C@H]2C)[C@@]35OO4)O[C@@H]2O[C@]3(C)CC[C@H]4[C@H](C)CC[C@@H]1[C@@]24OO3	1.65 µM (active)	
O=c1[nH]c2ccccc2n1CCCN1CCC(n2c(=O)[nH]c3cc(Cl)ccc32)CC1	8.27 µM (active)	
C[C@@H]1[C@@H](CC(C[C@H]2O[C@@H]3O[C@]4(C)CC[C@@H]5[C@H](C)CC[C@@H]([C@H]2C)[C@@]35OO4)C[S+](=O)([O-])c2ccc(COC(=O)N(C)C)cc2)O[C@@H]2O[C@]3(C)CC[C@H]4[C@H](C)CC[C@@H]1[C@@]24OO3 (some centres undefined)	0.233 µM (active)	
Cc1sc2c(c1C)C(c1ccc(Cl)cc1)=N[C@@H](CC(=O)OC(C)(C)C)c1nnc(C)n1-2	1.31 µM (active)	

Experiment: qHTS of pediatric cancer cell lines to identify multiple opportunities for drug repurposing: Confirmatory screen for MG 63 (6-TG R) cells (AID 1347119); note: nearly all actives have a fitted effect of over 55% in size;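 for activity change, negative = cytotoxicity: plate controls were DMSO neutral control for no effect and bortezomib for full effect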
Settings: MG-63 (6-TG resistant) osteosarcoma viability; series mostly up to 45.9 µM; activity change, negative = cytotoxicity: at the top concentration
Summary of the method: as §1

Compound	Potency	activity change, negative = cytotoxicity
N[C@@H](Cc1ccc(N(CCCl)CCCl)cc1)C(=O)O	16.5 µM (active)	
C[C@H]1O[C@@H](O[C@H]2[C@@H](O)C[C@H](O[C@H]3[C@@H](O)C[C@H](O[C@H]4CC[C@@]5(C)[C@H](CC[C@@H]6[C@@H]5CC[C@]5(C)[C@@H](C7=CC(=O)OC7)CC[C@]65O)C4)O[C@@H]3C)O[C@@H]2C)C[C@H](O)[C@@H]1O	0.0465 µM (active)	
COC[C@@H](NC(C)=O)C(=O)NCc1ccccc1		-6.34% (inactive)
C=C(C)[C@H]1Cc2c(ccc3c2O[C@@H]2COc4cc(OC)c(OC)cc4[C@@H]2C3=O)O1	0.0329 µM (active)	
O=P1(NCCCl)OCCCN1CCCl (centres undefined)		-3.92% (inactive)
C[C@@H]1O[C@@H](O[C@H]2C[C@@H](O)[C@]3(CO)[C@H]4[C@H](O)C[C@]5(C)[C@@H](C6=CC(=O)OC6)CC[C@]5(O)[C@@H]4CC[C@]3(O)C2)[C@H](O)[C@H](O)[C@H]1O	104 nM (active) and 117 nM (active)	
O=c1[nH]c2ccccc2n1CCCN1CCC(n2c(=O)[nH]c3cc(Cl)ccc32)CC1	6.57 µM (active)	
C[C@@H]1[C@@H](CC(C[C@H]2O[C@@H]3O[C@]4(C)CC[C@@H]5[C@H](C)CC[C@@H]([C@H]2C)[C@@]35OO4)C[S+](=O)([O-])c2ccc(COC(=O)N(C)C)cc2)O[C@@H]2O[C@]3(C)CC[C@H]4[C@H](C)CC[C@@H]1[C@@]24OO3 (some centres undefined)	2.33 µM (active)	

Experiment: qHTS of pediatric cancer cell lines to identify multiple opportunities for drug repurposing: Confirmatory screen for control Hh wild type fibroblast cells (AID 1347121); note: nearly all actives have a fitted effect of over 70% in size;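 for activity, negative = cytotoxic: plate controls were DMSO for no effect and bortezomib for full effect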
Settings: viability qHTS; series mostly up to 45.9 µM; activity, negative = cytotoxic: at the top concentration
Summary of the method: as §1

Compound	activity, negative = cytotoxic	Potency
N[C@@H](Cc1ccc(N(CCCl)CCCl)cc1)C(=O)O	1.05% (inactive)	
COC[C@@H](NC(C)=O)C(=O)NCc1ccccc1	0.932% (inactive)	
C=C(C)[C@H]1Cc2c(ccc3c2O[C@@H]2COc4cc(OC)c(OC)cc4[C@@H]2C3=O)O1		117 nM (active)
O=P1(NCCCl)OCCCN1CCCl (centres undefined)	12.7% (inactive)	
C[C@@H]1[C@@H](C(=O)C[C@H]2O[C@@H]3O[C@]4(C)CC[C@@H]5[C@H](C)CC[C@@H]([C@H]2C)[C@@]35OO4)O[C@@H]2O[C@]3(C)CC[C@H]4[C@H](C)CC[C@@H]1[C@@]24OO3	-2.31% (inactive)	
Cn1cc(C2=C(c3cn(C4CCN(Cc5ccccn5)CC4)c4ccccc34)C(=O)NC2=O)c2ccccc21	6.99% (inactive)	
Cn1c(CCCC(=O)O)nc2cc(N(CCCl)CCCl)ccc21	16.9% (inactive)	
C[C@@H]1[C@@H](CC(C[C@H]2O[C@@H]3O[C@]4(C)CC[C@@H]5[C@H](C)CC[C@@H]([C@H]2C)[C@@]35OO4)C[S+](=O)([O-])c2ccc(COC(=O)N(C)C)cc2)O[C@@H]2O[C@]3(C)CC[C@H]4[C@H](C)CC[C@@H]1[C@@]24OO3 (some centres undefined)		13100 nM (active)
Cc1sc2c(c1C)C(c1ccc(Cl)cc1)=N[C@@H](CC(=O)OC(C)(C)C)c1nnc(C)n1-2	8.19% (inactive)	
